Data from PubChem BioAssay AID1259313 (Sanford-Burnham Center for Chemical Genomics, 2017).
Among all 340,000 compounds or so, about 8,500 (2.5%) were called active.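 How the source made its calls: active means melting temperature shift of at least 10% of the positive control shift, at one fixed dose; inactive means the rest.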 The entries come from a sample that favours actives as a whole.

System: Glutamate receptor ionotropic, NMDA 3A (GRIN3A) ligand-binding domain
Experiment: NR3A LBD thermal stabilization by compounds – biophysical, differential scanning fluorimetry, uHTS, primary screen (AID 1259313)
Conditions: at 25 µM, active compounds read high, 0% = protein alone, 100% = glycine-bound protein

Question: `CN(c1ccc(C(=O)N2CCc3ccccc3C2)cc1)S(C)(=O)=O` was tested. Which Tm shift relative to glycine control did it give?
Answer: -0.88% (inactive)

Question: `CN(CCC#N)c1ncnc2scc(-c3ccccc3)c12` was tested. Which Tm shift relative to glycine control did it give?
Answer: 10.9% (active)

Question: `COc1ccc(C(CNC(=O)c2cccnc2SC)N2CCOCC2)cc1` (stereo unspecified) was tested. Which Tm shift relative to glycine control did it give?
Answer: -0.34% (inactive)

Question: With `Cc1cc(C(=O)COc2ccc(Br)cc2F)c(C)n1C1CC1` as the molecule, how does the Tm shift relative to glycine control read?
Answer: 1.06% (inactive)

Question: For `COC(=O)c1c(-c2ccsc2)oc2ccc(-c3cc(OC)c(OC)c(OC)c3)cc12`, which Tm shift relative to glycine control is on record?
Answer: 14.2% (active)

Question: Which Tm shift relative to glycine control does the source give for `O=C(Nc1ccccc1)c1cc2ccccc2[nH]1` here?
Answer: 20.5% (active)

Question: How did the Tm shift relative to glycine control turn out when `CCOCCCNC(=O)C(=O)NCCCOCC` was run?
Answer: -0.68% (inactive)

Question: Which Tm shift relative to glycine control does the source give for `CN(C)Cc1c(C(=O)N/N=C/c2ccccc2OCc2ccc(F)cc2)nnn1-c1nonc1N` here?
Answer: 2.67% (inactive)

Question: How did the Tm shift relative to glycine control turn out when `CCCc1cc(=O)oc2c(C)c(OC(C)C(=O)NCC(O)c3ccccc3)ccc12` (stereo unspecified) was run?
Answer: 0% (inactive)

Question: Which Tm shift relative to glycine control does the source give for `COc1ccccc1C(=O)NC(=S)Nc1ccccc1N1CCCCC1` here?
Answer: -4.34% (inactive)

Question: `Cc1ccc2cccc(OCCCOc3ccccc3CO)c2n1` was tested. Which Tm shift relative to glycine control did it give?
Answer: -1.42% (inactive)

Question: Which Tm shift relative to glycine control does the source give for `COc1ccccc1C(=O)NC(CCSC)C(=O)N1CCN(C/C=C/c2ccccc2)CC1` (stereo unspecified) here?
Answer: 2.33% (inactive)

Question: How did the Tm shift relative to glycine control turn out when `Cc1c(NC(=O)c2c([N+](=O)[O-])cnn2C)c(=O)n(-c2ccccc2)n1C` was run?
Answer: -0.61% (inactive)

Question: `COc1ccc(/C=C/C(=O)c2ccc(NS(=O)(=O)c3ccc(C)cc3)cc2)cc1O` was tested. Which Tm shift relative to glycine control did it give?
Answer: 24.6% (active)

Question: With `CC(=O)c1cccc(NC(=O)C2CCCN2S(=O)(=O)c2cccc3nsnc23)c1` (stereo unspecified) as the molecule, how does the Tm shift relative to glycine control read?
Answer: 1.52% (inactive)

Question: How did the Tm shift relative to glycine control turn out when `CC(OC(=O)CNC(=O)c1cccc(F)c1)C(=O)NC1CCCCC1C` (stereo unspecified) was run?
Answer: -0.43% (inactive)

Question: `CC(Oc1cccc(NC(=O)c2cccs2)c1)C(=O)c1ccccc1` (stereo unspecified) was tested. Which Tm shift relative to glycine control did it give?
Answer: -12.8% (inactive)

Question: For `O=C(NC(Cc1c[nH]c2ccccc12)C(=O)N/N=C/c1ccc(Br)cc1)c1cccs1` (stereo unspecified), which Tm shift relative to glycine control is on record?
Answer: 19.7% (active)

Question: How did the Tm shift relative to glycine control turn out when `COc1ccc(NC(=O)CN(C)C(=O)/C=C/c2cn(Cc3ccccc3)nc2-c2cccnc2)cc1` was run?
Answer: -0.36% (inactive)

Question: Which Tm shift relative to glycine control does the source give for `O=C(NCCNc1ccc([N+](=O)[O-])cc1)c1cccc2c(Br)cccc12` here?
Answer: 23.8% (active)

Question: How did the Tm shift relative to glycine control turn out when `COc1cc(NC(=O)CSC(=S)N2CCCC2)c(OC)cc1Cl` was run?
Answer: -1.06% (inactive)

Question: With `CC(=O)Nc1ccc(CN2CCC(Oc3ccc(C(=O)N4CCCC4)cc3)CC2)cc1` as the molecule, how does the Tm shift relative to glycine control read?
Answer: 0.37% (inactive)

Question: With `O=C(Nc1nnc(CCN2CCCCC2)s1)c1cccc(Cl)c1` as the molecule, how does the Tm shift relative to glycine control read?
Answer: -1.3% (inactive)

Question: For `CC(C)OC(=O)c1ccc(NCc2cc(O)ccc2O)cc1Cl`, which Tm shift relative to glycine control is on record?
Answer: -1.69% (inactive)

Question: `Cc1ccccc1-n1c(C)cc(/C=C2\NC(=O)NC2=O)c1C` was tested. Which Tm shift relative to glycine control did it give?
Answer: -2.81% (inactive)

Question: `CC(C)n1cnc2c(Nc3cccc(Cl)c3)nc(N(CCO)CCCO)nc21` was tested. Which Tm shift relative to glycine control did it give?
Answer: 1.29% (inactive)

Question: With `O=C1CCC(C(=O)N2CCCCO2)CN1Cc1cccc(C(F)(F)F)c1` (stereo unspecified) as the molecule, how does the Tm shift relative to glycine control read?
Answer: 0.67% (inactive)

Question: How did the Tm shift relative to glycine control turn out when `Cc1ccc(-c2cccc([C@H]3[C@@H]4C=CC[C@@H](C)[C@@H]4C(=O)N3Cc3ccccc3)c2)cc1` was run?
Answer: 15.4% (active)

Question: With `CCCCOC(=O)Nc1sc2nc(C)cc(C)c2c1-n1cccc1` as the molecule, how does the Tm shift relative to glycine control read?
Answer: 11% (active)

Question: With `Cn1nc(C(F)(F)F)c(C(=O)Nc2cccc(C(F)(F)F)c2)c1SCc1ccc(Cl)cc1` as the molecule, how does the Tm shift relative to glycine control read?
Answer: 6.13% (inactive)

Question: For `Cc1ccc(C(=O)NCC(=O)OCC(=O)Nc2cccc(S(=O)(=O)N3CCCC3)c2)cc1C`, which Tm shift relative to glycine control is on record?
Answer: -2.16% (inactive)

Question: `O=C(CNS(=O)(=O)c1cccc(C(F)(F)F)c1)Nc1ccccc1F` was tested. Which Tm shift relative to glycine control did it give?
Answer: -1.13% (inactive)

Question: Which Tm shift relative to glycine control does the source give for `Cc1cccc(-c2nc(Nc3ccc(O)cc3)c3ccccc3n2)c1` here?
Answer: 44.7% (active)

Question: `COc1cc(NC(=O)c2cncc(-c3ccc(C#N)cc3)c2)cc(C(=O)Nc2cccc(C(F)(F)F)c2)c1` was tested. Which Tm shift relative to glycine control did it give?
Answer: -1.27% (inactive)

Question: How did the Tm shift relative to glycine control turn out when `O=C(CCC(=O)N1CCN(S(=O)(=O)c2ccc(Cl)cc2)CC1)NCc1cccc(C(F)(F)F)c1` was run?
Answer: -1.09% (inactive)

Question: `Cc1cc(C)n2nc(C(=O)OC(C)C(=O)c3cc(C)c(C)cc3C)nc2n1` (stereo unspecified) was tested. Which Tm shift relative to glycine control did it give?
Answer: 1.24% (inactive)

Question: How did the Tm shift relative to glycine control turn out when `COc1cc(CO)c(C2(CO)CCCC2)cc1OC` was run?
Answer: -9.65% (inactive)

Question: With `CCCC(C(=O)OCCN(CC)CC)(c1ccccc1)c1ccccc1` as the molecule, how does the Tm shift relative to glycine control read?
Answer: -1.26% (inactive)

Question: `CCOC(=O)c1c(Cc2ccc(Cl)cc2)c[nH]c1C` was tested. Which Tm shift relative to glycine control did it give?
Answer: -13.2% (inactive)

Question: How did the Tm shift relative to glycine control turn out when `O=C(Nc1ccc2c(c1)CCC2)c1ccc(Br)s1` was run?
Answer: 14.5% (active)

Question: How did the Tm shift relative to glycine control turn out when `N#Cc1cc([N+](=O)[O-])ccc1NC(=O)COC(=O)c1cnccn1` was run?
Answer: 0.45% (inactive)

Question: For `CCOc1ccc2nc(/N=C/c3nc(-c4ccccc4)oc3O)sc2c1`, which Tm shift relative to glycine control is on record?
Answer: 38% (active)

Question: For `COCC(=O)Nc1nnc(COc2ccccc2)s1`, which Tm shift relative to glycine control is on record?
Answer: 2.29% (inactive)

Question: How did the Tm shift relative to glycine control turn out when `O=C(O)CC/C(=C\c1cc2c(cc1Br)OCO2)c1nc2ccccc2s1` was run?
Answer: -1.28% (inactive)

Question: How did the Tm shift relative to glycine control turn out when `O=C(O)/C=C/c1ccc(OCCCF)cc1` was run?
Answer: -1.35% (inactive)

Question: How did the Tm shift relative to glycine control turn out when `O=C(/C=C/c1ccccc1Cl)Nc1ccc(S(=O)(=O)Nc2ncccn2)cc1` was run?
Answer: 3.4% (inactive)
